# The list is not random: actives were taken first. Their share in the collection is about 4.1%.
# MPTP block = mitochondrial permeability transition pore inhibitors, primary screen, biochemical, isolated mouse mitochondria, absorbance; Ca2+ swelling absorbance, 30 min; inhibition, % at 10 µM; 360,000 compounds, 1.4% hits; AID 602449, 2012;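 active = inhibition of 50% or more, scaled per plate between neutral and stimulator controls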;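 note: 0% = DMSO wells given calcium and 100% = 1 mM EGTA wells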
# p-CIP stab down = p/CIP-EGFP fusion destabilizers, primary screen, fluorescence, F442A cells; Q05BA5; 16 h; decrease of EGFP signal, % at 10 µM; 290,000 compounds, 0.01% hits; AID 1984, 2009;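 active = EGFP signal decrease of at least 30% at 10 µM or well 3 SD below plate mean, unless failing retest; inactive = the rest, including hits failing retest or dose response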
# MIN6 prolif = inducers of MIN6 beta-cell proliferation, primary screen, ATP luminescence, uHTS. MIN6 cells proliferation, ATPlite luminescence, 48 h; cells starved in 0.2% serum; 100% = growth in 10% serum. proliferation, % at 10 µM. 330,000 compounds, 0.29% hits. AID 2380, 2010;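 active = compounds whose signal lies at least 3.5 SD above the mean of all wells on their plate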;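 note: 0% = DMSO-treated cells in low-serum medium and 100% = 10% serum control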
# FAS TE block = FAS thioesterase domain inhibitors, primary screen, biochemical, fluorescence intensity, uHTS | Fatty acid synthase (Homo sapiens), P49327 | AID 602261, 2012 | recombinant FAS-TE, OMFH fluorogenic substrate, fluorescence endpoint | inhibition, % at 15 µM | 360,000 compounds, 0.67% hits;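 active = compounds whose normalised, plate-corrected inhibition of enzyme fluorescence in the single-dose primary screen is 50% or more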;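 note: 0% = DMSO with enzyme and 100% = substrate without enzyme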
# GRIN3A LBD mod = binders of NR3A ligand-binding domain, primary screen, biophysical, differential scanning fluorimetry, uHTS. NR3A LBD differential scanning fluorimetry, Tm shift; 0% = protein alone, 100% = glycine-bound protein. AID 1259313, 2017. Glutamate receptor ionotropic, NMDA 3A (GRIN3A) ligand-binding domain. Tm shift relative to glycine control, % at 25 µM. 340,000 compounds, 2.5% hits;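 active = melting temperature shift of at least 10% of the positive control shift, at one fixed dose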
# * = called active by the depositor; . = not tested or not shown.
SMILES,MPTP block,p-CIP stab down,MIN6 prolif,FAS TE block,GRIN3A LBD mod
O=C1NC[C@H](CCCCN2C[C@H](Cc3ccccc3)N(CCc3ccc(O)cc3)C(=O)C2=O)N(CCC2CCCCC2)C1=O,-2,.,.,13,.
Cc1ccc(C(=O)N2CCC3(CC2)Oc2ccc(Cl)cc2C(=O)C32CC(c3ccc(Cl)cc3)=NO2)s1 (stereo not given),1,-6,-6,20,9
COc1ccccc1N(Cc1ccccc1)S(=O)(=O)c1cccc(C(=O)O)c1,-4,-14,0,-6,2
COc1ccc(/C=C/C(=O)Nc2ccc(OC)nc2)cc1,2,-4,1,1,26*
O=C(Cc1cccs1)Nc1ccc(-c2nc3ccccc3[nH]2)cc1,0,-5,-2,5,32*
Cc1ccc(C(=O)Nc2cccc([N+](=O)[O-])c2)cc1S(=O)(=O)Nc1cccc(C(=O)O)c1,-1,-2,-1,7,8
CC1CC(C)CN(CCOc2ccccc2-c2ccccc2)C1 (stereo not given),2,-6,-5,-10,-2
OC(CN1CCN(c2ncc(C(F)(F)F)cc2Cl)CC1)c1ccccc1 (stereo not given),0,2,-4,8,-1
CCc1nc2ccc(C(=O)Nc3ccc4c(c3)OCC(=O)N4)cn2c1N(CC)Cc1cccc(Br)c1,-2,.,.,12,.
CS(=O)(=O)NCCNc1ncc(C(F)(F)F)cc1Cl,0,-10,-1,-4,-1
O=C(Nc1cccc(-c2csc(Nc3ccc(Cl)cc3)n2)c1)c1cccc(C(F)(F)F)c1,7,-9,-8,48,26*
CCc1cc(=O)[nH]c(SCC(=O)N2CCCC2)n1,0,.,5,-5,-2
CC(C)C[C@H](NC(=O)c1[nH]cnc1C(=O)Nc1ccc(CNC(=O)OC(C)(C)C)cc1)C(=O)OCc1ccccc1,-2,-7,-8,19,36*
CC(=O)N1Cc2cc(C(=O)NCC(F)(F)F)nc(-c3cccc(-c4cc5ccccc5o4)c3)c2[C@H]1CCO,-3,.,.,-1,.
CC1(Br)C(Sc2ccccc2[N+](=O)[O-])=Nc2ccccc21 (stereo not given),4,.,.,44,.
COc1cc(SSc2cc(OC)cc([N+](=O)[O-])c2N)c(N)c([N+](=O)[O-])c1,8,-3,-7,0,37*
COc1ccccc1NC(=S)NC(=O)c1ccc(-c2ccc(Cl)cc2)o1,5,-10,-2,22,-9
O=C(COC(=O)CNC(=O)c1ccccc1)NCCCc1ccccc1,-2,.,0,-4,0
Cc1ccc(C(=O)NNC(=O)C2CCN(C(=O)OC(C)(C)C)CC2)cc1,0,1,-2,-2,30*
CCOC(=O)c1ccc(NC(=O)Oc2ccccc2)cc1,1,4,-1,0,34*
COc1ccc(-c2sc3ccccc3c2-c2cc(OC)ccc2C=O)cc1,2,.,.,30,.
Clc1ccc2c(SCC3CO3)c3ccccc3nc2c1 (stereo not given),0,.,.,37,13*
CCS(=O)(=O)C(C)(CCl)C(=O)Nc1ccc(C(=O)OC)cc1 (stereo not given),2,-12,2,-4,12*
CC(=O)Nc1cccc(-c2csc(Nc3ccc(C)cn3)n2)c1,2,9,0,-1,27*
CC(=O)Nc1cccc(NC(=O)CSc2ncc(C(=O)Nc3ccc(F)cc3)c(=O)n2C)c1,-2,.,-2,6,18*
SMILES,MPTP block,p-CIP stab down,MIN6 prolif,FAS TE block,GRIN3A LBD mod
Cc1ccc(C(O)c2ncc(-c3ccc(Cl)cc3)[nH]2)cc1F (stereo not given),4,.,.,9,.
CC(C)(C)NC(=O)Cn1nc(C(F)(F)F)c2c1CCCC2,0,-1,-1,-5,1
O=C(Cn1nnc(-c2ccccc2NC(=O)c2cccs2)n1)Nc1ccccc1,-1,-9,-2,19,22*
CC(OC(=O)C1=COCCO1)C(=O)NC1(C#N)CCCCC1 (stereo not given),-1,.,-2,-4,11*
CC(=O)Oc1ccc(-c2csc(Nc3ccc(Cl)cn3)n2)cc1,-1,1,-5,2,32*
CSc1ccc(C(O)c2ncc(-c3ccc(F)cc3)[nH]2)cc1 (stereo not given),1,.,.,3,.
N#Cc1ccc(-c2nc3c4ccccc4ccn3c2Cc2cccc(Cl)c2)cc1,1,.,.,20,.
CCOc1ccc(Cl)cc1-c1cc(C(=O)NCc2ccccc2OC)[nH]n1,-1,.,.,18,.
O=[N+]([O-])c1ccc(-c2ccc(/C=N/O)o2)cc1,2,-14,0,22,33*
O=C(Cc1ccccc1)NCC(=O)OCC(=O)c1ccc(Cl)cc1,1,-4,0,-3,2
CC(=NNc1ccc2ccccc2n1)c1ccccc1O,2,.,.,26,24*
O=C(Cc1ccc(Cl)cc1)Nc1ccc(-c2nnc(-c3ccco3)o2)cc1,28,-11,-2,-2,13*
O=C(CN1C(=O)S/C(=C/c2ccccn2)C1=O)N1CCOCC1,-1,-9,0,-9,0
O=c1cc(CO)oc(C(Nc2ccccn2)c2cccc(F)c2)c1O (stereo not given),-2,-9,0,-6,-2
CCOc1ccc(C2NCCc3cc(OC)c(OC)cc32)cc1OC (stereo not given),0,-3,0,-1,-2
COc1cc(/C=N/NC(=O)CC2(C)OCCO2)cc(Br)c1O,2,-1,1,-5,37*
O=C(Nc1ccc(-c2cn3ccccc3n2)cc1)c1ccc(Cl)cc1,2,-3,-1,-3,14*
CCc1c(-c2cccc(Br)c2)ncn1Cc1cccc(-c2ccccc2)c1,0,.,.,.,.
CCN1C/C(=C\c2cc(OC)c(OC)c(OC)c2)C2=NN(c3ccccc3)C(c3cc(OC)c(OC)c(OC)c3)C2C1 (stereo not given),0,.,.,1,-1
Cc1cccc(C)c1NC(=O)C1C(c2ccccc2)=Nc2ccccc2N1C(=O)c1cnccn1 (stereo not given),0,.,.,.,.
CC(NC(=O)c1ccc(N(C)C)c([N+](=O)[O-])c1)c1ccc(-n2ccnc2)cc1 (stereo not given),0,-5,-3,46,-8
CCOc1cc(/C=C2/C(=O)ON=C2C)ccc1OCc1ccccc1,.,-12,-5,.,26*
CC(C)=CCC12Oc3cc(O)ccc3C1(O)Oc1cc3c(c(O)c1C2=O)C=CC(C)(C)O3 (stereo not given),.,.,-6,.,12*
C=C(C)[C@H]1CC=C(C(=O)O)CC1,.,.,.,.,2
CNC(=S)SCCOc1ccccc1C,2,-5,0,4,15*
Nc1ccc(C(=O)N/N=C/c2cn(Cc3ccc(F)cc3)c3ccccc23)cc1,0,4,1,2,16*
Cc1cc(NS(=O)(=O)c2ccc(NC(=O)Nc3cccc(C(F)(F)F)c3)cc2)no1,-1,-4,0,5,22*
CCOC(=O)[C@]12CCCC=C1N(CCC1=CCCCC1)C(=O)[C@H](CC(=O)N1CCN(C(=O)C3CC3)CC1)C2,0,.,.,.,.

# Bioassay records deposited in PubChem BioAssay by Sanford-Burnham Center for Chemical Genomics.
